Here are results for 20 compounds from PubChem BioAssay (NCI).

Compounds without any hit were thinned out: in the full panel of roughly 83,000, 20% have a hit.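 For each line, cells grew in 96-well plates with the test compound present at a single concentration for 48 hours.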 Values without a mark were called inactive. Activity calls are given as the source filed them. How the source made its calls: active means growth percent below 10; inactive means the rest.

Some test systems named below: DU-145 prostate; K-562 leukemia; MALME-3M melanoma; MDA-MB-231 breast; RXF 393 renal; SF-268 CNS; SF-295 CNS; SF-539 CNS; UACC-257 melanoma; M14 melanoma.
Experiment in all cases: NCI-60 one-dose screen, 48 h (100 = growth as untreated, 0 = no growth, -100 = all killed)
Common to all, as to conditions: 10 µM

Regarding `CS(=O)(=O)Nc1ccc(-c2ccc3c(c2)ncn3-c2ccc(NC(=O)Nc3ccc(Cl)c(C(F)(F)F)c3)cc2)cc1`, the growth was -4.47% (active) in the assay on DU-145 prostate; -26% (active) in the assay with K-562 leukemia; -80.8% (active) in the assay with MALME-3M melanoma; -84.6% (active) in the assay on MDA-MB-231 breast; -57.5% (active) in the assay with RXF 393 renal; 2.56% (active) with SF-268 CNS. Moreover, the growth with SF-295 CNS is -77.5% (active); in the assay on SF-539 CNS it was -88.8% (active); in the assay with UACC-257 melanoma, -57.2% (active); with M14 melanoma, -95.3% (active).
As to `O=C(N/N=C/c1ccc(-c2cccc([N+](=O)[O-])c2)o1)c1[nH]c2ccc(Br)cc2c1-c1ccccc1`, the growth with DU-145 prostate is 6.18% (active); in the assay on K-562 leukemia it was 4.74% (active); in the assay on MALME-3M melanoma, 39%; in the assay on MDA-MB-231 breast, 6.8% (active); in the assay with RXF 393 renal, 26.4%; in the assay on SF-268 CNS, 36%. Besides, the growth in the assay with SF-295 CNS was -15.3% (active); in the assay on SF-539 CNS, -49.8% (active); in the assay with UACC-257 melanoma, 41.9%; with M14 melanoma, 10.4%.
Take `COc1cccc(COc2ccc(/C=C3\Oc4cc(O)ccc4C3=O)cc2)c1`: the growth in the assay with DU-145 prostate was 31.8%; with K-562 leukemia it was 49.4%; in the assay with MALME-3M melanoma it was 14.3%; in the assay with MDA-MB-231 breast it was 28.6%; in the assay on RXF 393 renal it was -19.3% (active); with SF-268 CNS it was 17.2%. For the same compound, the growth with SF-295 CNS was 9.41% (active); in the assay with SF-539 CNS it was 30%; in the assay on UACC-257 melanoma, 70.6%; in the assay on M14 melanoma, 35.9%.
With `N#Cc1c(NC(=O)c2ccc(C(F)(F)F)cc2)sc2c1CCC(O)=C2`, the growth was 38.5% with DU-145 prostate; 8.86% (active) in the assay with K-562 leukemia; 23.2% with MALME-3M melanoma; 13.5% in the assay with MDA-MB-231 breast; 14.6% in the assay on RXF 393 renal; 43.3% with SF-268 CNS. The growth with SF-295 CNS is 17.5%; in the assay with SF-539 CNS it was 3.2% (active); in the assay with UACC-257 melanoma, 36%; in the assay on M14 melanoma, 13%.
Regarding `COc1cc2c(cc1OC)CN(CCCCOc1cc(O)c3c(=O)cc(-c4ccccc4)oc3c1)CC2`, the growth in the assay on DU-145 prostate was 80.3%; in the assay on K-562 leukemia, -6.81% (active); with MALME-3M melanoma, -68.6% (active); in the assay on MDA-MB-231 breast, 38.5%; in the assay on RXF 393 renal, 29.8%; with SF-268 CNS, 65.9%. The growth in the assay with SF-295 CNS was 26.2%; in the assay on SF-539 CNS, 48.7%; in the assay with UACC-257 melanoma, 5.33% (active); with M14 melanoma it was -21% (active).
Turning to `CC(=O)Nc1ccc(-c2cn(-c3cccc(C(=O)Nc4cc(C(F)(F)F)cc(C(F)(F)F)c4)c3)nn2)cn1`, the growth in the assay on DU-145 prostate was -47.5% (active); with K-562 leukemia it was -66.1% (active); with MALME-3M melanoma, -48.3% (active); with MDA-MB-231 breast, -72.5% (active); with RXF 393 renal, -69.4% (active); in the assay on SF-268 CNS, -7.7% (active). Moreover, the growth is -89.1% (active) in the assay on SF-295 CNS, -83.7% (active) in the assay on SF-539 CNS, -4.2% (active) in the assay on UACC-257 melanoma and 4.5% (active) in the assay on M14 melanoma.
On to `COc1ccc(C(=O)Nc2ccc(-c3ccc4c(c3)NC(=O)/C4=C\c3ccc[nH]3)cc2)cc1`, for which the growth in the assay with DU-145 prostate is -25.7% (active); with K-562 leukemia, 67.5%; in the assay with MALME-3M melanoma it was 50.9%; in the assay on MDA-MB-231 breast, 25.6%; in the assay with RXF 393 renal, 8.7% (active); in the assay with SF-268 CNS, 0.17% (active). For the same compound, the growth in the assay with SF-295 CNS was -76.1% (active); with SF-539 CNS, 76.8%; in the assay on UACC-257 melanoma, 77.5%; with M14 melanoma, 28.1%.
For `Cn1cc(-c2cc(N)n3nc(-c4c[nH]c5ccc(Br)cc45)cc3n2)c2cc(Br)cnc21`, the growth in the assay on DU-145 prostate was -75.6% (active); in the assay on K-562 leukemia it was -27.4% (active); in the assay on MALME-3M melanoma, -92.1% (active); with MDA-MB-231 breast, -82.5% (active); in the assay on RXF 393 renal, -71.2% (active); in the assay on SF-268 CNS, -22.5% (active). Also, the growth in the assay with SF-295 CNS is -86.4% (active); in the assay with SF-539 CNS, -97.6% (active); with UACC-257 melanoma it was -65.4% (active); with M14 melanoma, -90.6% (active).
Take `COc1ccc(C(=O)NC(=S)N2CCN(c3ncnc4c3cnn4-c3ccccc3)CC2)cc1`: the growth in the assay on DU-145 prostate was 79.9%; with K-562 leukemia, 62.7%; in the assay with MALME-3M melanoma, 57.8%; in the assay with MDA-MB-231 breast it was 80.2%; in the assay on RXF 393 renal it was 49.9%; with SF-268 CNS, 63.8%. In addition, the growth with SF-295 CNS is 57.8%; with SF-539 CNS, 32.3%; in the assay with UACC-257 melanoma, 54.4%; with M14 melanoma, 63.1%.
In the case of `Cc1cccc(NC(=O)CSc2nc3ccc(F)cc3c(=O)n2-c2ccc(Cl)cc2)c1C`, the growth is 69.6% in the assay with DU-145 prostate; 84.3% in the assay with K-562 leukemia; 65.5% in the assay with MALME-3M melanoma; 51.8% in the assay with MDA-MB-231 breast; 18.8% in the assay with RXF 393 renal; 59.1% in the assay with SF-268 CNS. Further, the growth with SF-295 CNS is 57.5%; in the assay on SF-539 CNS it was 25.7%; in the assay with UACC-257 melanoma, 87.7%; in the assay with M14 melanoma, 74%.
With `COc1ccc(N2N=C(c3ccc4c(c3)OCCO4)CC2c2cccc(NC(=O)CCCNS(=O)(=O)c3ccc(F)cc3)c2)cc1` (stereo not given), the growth is 91.5% with DU-145 prostate; 56% in the assay with K-562 leukemia; 79.7% in the assay with MALME-3M melanoma; 69.2% with MDA-MB-231 breast; 68.1% with RXF 393 renal; 56.2% in the assay on SF-268 CNS. Also, the growth with SF-295 CNS is 65.2%; in the assay on SF-539 CNS it was 77.7%; in the assay on UACC-257 melanoma, 88%; in the assay on M14 melanoma, 81.9%.
Regarding `Cn1cc(-c2cc(N)n3nc(-c4c[nH]c5ccc(Br)cc45)cc3n2)c2cccnc21`, the growth was -92.5% (active) with DU-145 prostate; -3.96% (active) in the assay with K-562 leukemia; -92.4% (active) in the assay with MALME-3M melanoma; -85.6% (active) in the assay with MDA-MB-231 breast; -85.2% (active) in the assay with RXF 393 renal; -45.7% (active) with SF-268 CNS. For the same compound, the growth in the assay with SF-295 CNS is -91.9% (active); in the assay with SF-539 CNS, -97.7% (active); with UACC-257 melanoma, -84.3% (active); with M14 melanoma it was -85.8% (active).
Turning to `N#Cc1c(NC(=O)c2ccc(C(O)(C(F)(F)F)C(F)(F)F)cc2)sc2c1CCC(=O)C2`, the growth in the assay on DU-145 prostate was 15.5%; with K-562 leukemia it was -10.8% (active); in the assay with MALME-3M melanoma, -92.5% (active); with MDA-MB-231 breast, -89.7% (active); with RXF 393 renal, -89% (active); in the assay on SF-268 CNS, -9.56% (active). The growth was -97% (active) with SF-295 CNS, -96.2% (active) with SF-539 CNS, -61.6% (active) in the assay on UACC-257 melanoma and -68% (active) with M14 melanoma.
As to `CONC[C@]1(C)C=C2C(=O)[C@](C)(O)C3(CC3)C(C)=C2[C@H]1O`, the growth in the assay on DU-145 prostate was 2.57% (active); in the assay on K-562 leukemia it was 2.9% (active); in the assay with MALME-3M melanoma, -73.5% (active); in the assay on MDA-MB-231 breast it was -33.5% (active); in the assay on RXF 393 renal, -85.9% (active); in the assay with SF-268 CNS it was -4.06% (active). For the same compound, the growth with SF-295 CNS was -9.33% (active); in the assay on SF-539 CNS it was -80.5% (active); in the assay with UACC-257 melanoma, -27.2% (active); with M14 melanoma it was -13.5% (active).
For the compound `CN1CCCN(Cc2ccc(C(=O)Nc3cccc(Nc4ccc5cc(O)ccc5n4)c3)cc2C(F)(F)F)CC1`, the growth with DU-145 prostate was 73.7%; in the assay on K-562 leukemia it was 14.8%; in the assay on MALME-3M melanoma, 51%; in the assay with MDA-MB-231 breast it was 34.9%; with RXF 393 renal it was 60.8%; in the assay with SF-268 CNS, 62.5%. The growth with SF-295 CNS was -68.5% (active); in the assay with SF-539 CNS, 41.8%; in the assay with UACC-257 melanoma, 59.8%; with M14 melanoma, 47.2%.
Turning to `COc1ccc(N(C)c2cc(C#N)nc3ccccc23)cc1N`, the growth with DU-145 prostate is 20.3%; in the assay on K-562 leukemia, 10.7%; in the assay with MALME-3M melanoma, 62.1%; in the assay with MDA-MB-231 breast, 12.2%; with RXF 393 renal, 57.2%; with SF-268 CNS it was 22%. For the same compound, the growth was 15.8% in the assay on SF-295 CNS, -23.7% (active) in the assay with SF-539 CNS, 63.3% with UACC-257 melanoma and 26.5% with M14 melanoma.
`COc1ccc(/C(C)=N/N=C2C(=O)N(C)c3ccc(Br)cc32)cc1S(N)(=O)=O`: the growth in the assay on DU-145 prostate was 86.1%; with K-562 leukemia, 93.1%; in the assay with MALME-3M melanoma it was 64.2%; in the assay on MDA-MB-231 breast it was 56.7%; in the assay on RXF 393 renal, 57.4%; in the assay with SF-268 CNS it was 33.4%. For the same compound, the growth was 47.4% in the assay on SF-295 CNS, 43.3% with SF-539 CNS, 83.1% with UACC-257 melanoma and 87.1% in the assay with M14 melanoma.
In the case of `COc1ccc(C(=O)Nc2sc3c(c2C#N)CCC(=O)C3)cc1C(F)(F)F`, the growth in the assay on DU-145 prostate was 25.3%; in the assay on K-562 leukemia, 3.54% (active); with MALME-3M melanoma it was -52.3% (active); with MDA-MB-231 breast, -50.8% (active); in the assay with RXF 393 renal, -41.9% (active); in the assay on SF-268 CNS it was 26.8%. In addition, the growth in the assay with SF-295 CNS is -15.4% (active); with SF-539 CNS, -82.7% (active); in the assay with UACC-257 melanoma, -15.8% (active); in the assay on M14 melanoma, -16.8% (active).
In the case of `Clc1ccc(/C=N/Nc2ncnc3sc4c(c23)CCN(Cc2ccccc2)C4)cc1`, the growth with DU-145 prostate was 3.38% (active); in the assay on K-562 leukemia it was 1.43% (active); with MALME-3M melanoma, -66.9% (active); with MDA-MB-231 breast it was -65.8% (active); with RXF 393 renal, 31.5%; with SF-268 CNS it was -31.2% (active). Also, the growth is -81.6% (active) in the assay with SF-295 CNS, -87.1% (active) with SF-539 CNS, -15.5% (active) in the assay with UACC-257 melanoma and -63.2% (active) in the assay on M14 melanoma.
As for `N#Cc1c(-c2ccc(F)cc2)nc(SCc2ccc([N+](=O)[O-])cc2)nc1N1CCOCC1`, the growth with DU-145 prostate was 73.3%; in the assay with K-562 leukemia, 76.9%; in the assay with MALME-3M melanoma, 42.8%; in the assay on MDA-MB-231 breast, 47.1%; in the assay with RXF 393 renal it was 9.79% (active); in the assay on SF-268 CNS, 49.3%. In addition, the growth in the assay on SF-295 CNS is 41.5%; with SF-539 CNS, 26.2%; with UACC-257 melanoma, 54.2%; in the assay with M14 melanoma, 87.7%.
